From PubChem BioAssay
FMDV antiviral – Primary qHTS Assay for Foot and Mouth Disease Virus Antivirals against NCGC Sytravon and CBC Compound Libraries: Firefly Luciferase Signal; FMDV antiviral cell assay, firefly luciferase signal; 0.23% of 120,000 active; Potency, µM (top dose mostly 57.5 µM), for inactives: at the top dose activity change, negative = inhibition, actives largely listed as inhibitors; AID 1745856, 2022; note: nearly all actives have a fitted effect of over 60% in size
FMDV Renilla – Primary qHTS Assay for Foot and Mouth Disease Virus Antivirals against NCGC Sytravon and CBC Compound Libraries: Renilla Luciferase Signal; FMDV replicon cells, Renilla luciferase signal; Potency, µM (titrated, usually from 57.5 µM), for the others: top-dose activity change, negative = inhibition, hits mostly inhibitors; 0.32% of 120,000 active; note: nearly all actives have a fitted effect of over 55% in size
* = called active by the depositor; ? = inconclusive. This is a sample that favours compounds with a hit; in the whole collection about 0.4% have one here. Calls come from the whole dose curve. % is set by controls: 0 for no effect and ±100 for the full control effect; potency is the fitted concentration of half-maximal effect.

SMILES | FMDV antiviral | FMDV Renilla
CCNC(=O)NC(=O)C(C)Oc1ccc(C(=O)c2ccc(Cl)cc2)cc1 (configuration not stated) | 13µM* | ?
O=C(O)CCn1cc(C(C(=O)O)N2CCN(Cc3cccnc3)CC2)c2ccc(F)cc21 (configuration not stated) | 2% | -3%
COC(=O)C1(NC(=O)COc2cc(Cl)ccc2Cl)CCCCCC1 | ? | 5µM*
COc1ccc(N2CCN(S(=O)(=O)c3csc(C(N)=O)c3)CC2)cc1 | -8% | -15%
O=[N+]([O-])c1ccc(/C=C/c2ccccc2)cc1 | 31% | 8%
COc1ccc(-c2c(C)oc3cc(OS(=O)(=O)c4ccc(C)cc4)ccc3c2=O)cc1 | 3.2µM* | 2.2µM*
O=C(Nc1ccc(Br)cc1)c1nc2ccccc2nc1N1CCCC1 | 21% | 27%
Cc1cccc(NC(=O)CCc2ncc(-c3ccc(F)cc3)o2)c1C | 10% | -3%
CN(CCC#N)C(=O)Cn1nc(C(=O)O)c2ccccc2c1=O | 0% | -7%
O=C(O)c1cc(NCc2ccc(OCc3ccccc3)cc2)ccc1N1CCOCC1 | ? | 28µM*
CCCCCCCCCNc1c2c(nc3ccccc13)CC(C)(C)CC2=O | 12% | 19%
CCCCCCC[N+](CC)(CC)CCCCc1ccc(Cl)cc1 | ? | 7.9µM*
CCc1c(C)sc(NC(=O)c2cc(C)oc2C)c1C#N | 6% | -1%
Cn1c(=O)c2c(nc(NCCc3ccc(F)cc3)n2Cc2ccc(F)cc2)n(C)c1=O | -1% | -9%
CCOc1ccc(N2C(=O)c3c(C(=O)OC)ncn3CC2(C)C(=O)NC2CCCCCC2)cc1 (configuration not stated) | 10% | 23%
O=C1CSC(c2cccc(C(F)(F)F)c2)N1c1ccc(Br)cc1 (configuration not stated) | -15% | ?
COCCN(CCOC)CC(O)COc1ccc(C#N)cc1 (configuration not stated) | 6% | 11%
CC(C)=CCCC(C)CCC/C(C)=N/NC(N)=O (configuration not stated) | 10% | 4%
NCCCS(N)(=O)=O | -3% | -4%
Fc1ccccc1-c1nc(-c2cccc(Br)c2)no1 | 0% | 9%
Cc1ccc2oc(C(=O)NCCCOC3CCCCC3)cc(=O)c2c1 | 2% | 9%
COc1ccc(Nc2cc(C)nc(Nc3ccc(NC(=O)CCc4ccccc4)cc3)n2)cc1 | 13µM* | ?
CCCCCOc1ccc(C(=O)O)cc1 | 0% | 12%
CCc1ccc(-c2nc(C)c(C(C)=O)s2)cc1 | 129% | 14%
O=C(COC(=O)c1ccc(Cl)c(S(=O)(=O)N2CCCCCC2)c1)Nc1cc(F)ccc1F | -7% | -10%
SMILES | FMDV antiviral | FMDV Renilla
COc1ccc(C(=O)/C(C#N)=C\c2ccc(OC(F)F)c(OC)c2)cc1 | 15% | 18%
CCc1ccc2c(c1)-c1ccccc1S(=O)(=O)N2CC(=O)Nc1cccc(Cl)c1C | 2% | 97%
CCc1ccc(-c2nc(COC(=O)c3c(C)nsc3N)cs2)cc1 | ? | 1.4µM*
O=c1c2ccccc2nc(/C=C/c2cccc3ccccc23)n1-c1ccccc1Cl | ? | 25µM*
Cc1ccc(CNC(=O)CCCn2c(C)c3cnn(-c4ccccc4)c(=O)c3c2C)cc1 | 151% | -4%
O=C(Nc1ccncc1)C1CCN(c2nc3ccccc3o2)CC1 | ? | 16µM*
CCN1CCN(C(C(=O)O)c2c[nH]c3ccc(NC(=O)c4ccccc4)cc23)CC1 (configuration not stated) | 14% | -8%
Cc1cccc(-n2nnnc2C2(N3CCCC3)CCCC2)c1 | -4% | 16%
O=C(CCc1cccnc1)NCCOc1cccc(F)c1 | 28% | 17%
CC(C)(C)c1ccc(NC(=O)c2cccc(CN3CCCC3=O)c2)cc1 | ? | 28µM*
CC1(C)CC(=O)C2=C(C1)Nc1[nH]n(-c3ccccc3)c(=O)c1C2c1ccc(F)cc1 (configuration not stated) | 43% | 156%
CCN1CCCC1CNC(=O)C1CCN(S(=O)(=O)c2ccc3c(ccn3CC)c2)CC1 (configuration not stated) | -3% | 53%
Cc1cc2c(cc1C)N(Cc1ccc(Cl)cc1)C1=NCCCN12 | 20µM* | ?
O=S(=O)(c1ccc(Oc2ccc(Br)cc2F)nc1)N1CCCC1 | 23% | 17%
O=C(Nc1ccccc1Oc1ccccc1)c1cccc(CN2CCCC2=O)c1 | 17% | 17%
C[N+](CCOCc1ccccc1)(CCOCc1ccccc1)CCOCc1ccccc1 | ? | 28µM*
COc1ccc(N2C(=O)CN(C3CCCC3)[C@H]3CS(=O)(=O)C[C@H]32)cc1 | 6% | 8%
Cc1cccc(C)c1NC(=O)c1ccc2ncsc2c1 | 22µM* | 5%
O=S(=O)(Nc1nc2ccccc2nc1Nc1ccc(F)cc1)c1cccc(Cl)c1 | 6.3µM* | ?
Cc1ccc2c(N)c(C)ccc2n1 | 42% | -1%
COc1ccc(Cn2c(CCC(=O)Nc3ccc(C)cc3C)nc3cccnc32)cc1 | -11% | -3%
Cc1ccc(Cl)cc1N1CCN(C(=O)C2CCN(c3nnc(-n4c(C)ccc4C)s3)CC2)CC1 | 10µM* | ?
Cc1cc(N2CCCC2)nc(Nc2ccc(NC(=O)Nc3ccc(Cl)cc3)cc2)n1 | 48% | 13%
CCOCc1ccc(CNC(=O)c2nccnc2N)cc1 | ? | 25µM*
CCCCN(C)C(=O)C1CCCN(c2ncnc3onc(C)c23)C1 (configuration not stated) | ? | 2µM*
SMILES | FMDV antiviral | FMDV Renilla
CCCCCCNc1nc2c(c(=O)n(C)c(=O)n2C)n1CCC | ? | 20µM*
CCCC(=O)N1N=C(c2ccc(OC)cc2)CC1c1ccc2nccnc2c1 (configuration not stated) | 32% | -13%
CCc1nc2ccccc2n1CCCCOc1ccccc1C | 11µM* | ?
CNC(=O)c1ccccc1OCc1coc(-c2ccccc2)n1 | ? | 10µM*
COC(=O)c1ccc(NC(=O)CCc2c(C)nc3cc(-c4cccc(F)c4)nn3c2C)cc1 | ? | -7%
COc1ccc(C(=O)Nc2ccc(O)c(-c3nc4ccccc4o3)c2)c(OC)c1 | 3% | -4%
O=C(Oc1ccc(F)cc1)c1ccc(-c2nc3ccccc3s2)s1 | 10µM* | 8%
CCN1CCN(C(=O)C(C)Sc2cc(C)c3cccc(C)c3n2)CC1 (configuration not stated) | -12% | -19%
CCCNC(=O)C(C)Sc1nc(CCC)cc(=O)[nH]1 (configuration not stated) | 2% | -4%
COc1ccc(-c2noc(CCCC(=O)Nc3cccc(Cl)c3C)n2)cc1 | -14% | -12%
